About 2,000 (36%) of roughly 5,500 compounds were called active. Roughly 18% stayed inconclusive and do not appear here. Rule as the data show it: active = normalized growth mostly below about 0.91 (no sharp cut-off); inconclusive = no clear call, values can overlap the other calls; inactive = mostly above about 0.92. The list shows a part of the results.
Assay: chemical genetic growth profiling, strain panel (AID 1159580);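 also: tested at 20 µM; growth read once vehicle control cultures reached saturation at 30 °C; 1 = growth at the plate median or of vehicle wells; lower values mean less growth of the strain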
Conditions: growth OD

Measured: normalized growth

C1CCN2C[C@@H]3C[C@H](CN4CCCC[C@@H]34)[C@H]2C1
inactive: S. cerevisiae deletion strains, locus YJR066W, strain TOR1, active compounds read low 0.988 | S. cerevisiae deletion strains, locus YJR075W, strain HOC1, active compounds read low 1.01 | S. cerevisiae deletion strains, locus YKL009W, strain mrt4, active compounds read low 0.994 | S. cerevisiae deletion strains, locus YKL068W, active compounds read low 0.999 | S. cerevisiae deletion strains, locus YKL085W, strain MDH1 (second series), active compounds read low 1.02 | S. cerevisiae deletion strains, locus YKL085W, strain MDH1, active compounds read low 1.02 | S. cerevisiae deletion strains, locus YKL160W, strain elf1, active compounds read low 0.987 | S. cerevisiae deletion strains, locus YKL190W, strain CNB1, active compounds read low 1.02 | S. cerevisiae deletion strains, locus YKR001C, strain vps1, active compounds read low 0.996 | S. cerevisiae deletion strains, locus YKR026C, strain gcn3, active compounds read low 1.01 | S. cerevisiae deletion strains, locus YKR091W, strain srl3, active compounds read low 1 | S. cerevisiae deletion strains, locus YLL001W, strain dnm1, active compounds read low 0.999 | S. cerevisiae deletion strains, locus YLL026W, active compounds read low 1.01 | S. cerevisiae deletion strains, locus YLL041C, strain sdh2, active compounds read low 0.999 | S. cerevisiae deletion strains, locus YLR027C, strain aat2, active compounds read low 0.992 | S. cerevisiae deletion strains, locus YLR039C, strain RIC1, active compounds read low 1.06 | S. cerevisiae deletion strains, locus YLR058C, strain SHM2, active compounds read low 1.01 | S. cerevisiae deletion strains, locus YLR102C, strain apc9, active compounds read low 0.993 | S. cerevisiae deletion strains, locus YLR113W, strain HOG1, active compounds read low 1.01 | S. cerevisiae deletion strains, locus YLR221C, strain rsa3, active compounds read low 1.03 | S. cerevisiae deletion strains, locus YLR258W, strain gsy2, active compounds read low 1.01 | S. cerevisiae deletion strains, locus YLR262C, strain YPT6 (second series), active compounds read low 1.04 | S. cerevisiae deletion strains, locus YLR262C, strain YPT6, active compounds read low 1.1 | S. cerevisiae deletion strains, locus YLR268W, strain sec22, active compounds read low 0.996 | S. cerevisiae deletion strains, locus YLR320W, strain mms22, active compounds read low 1.04 | S. cerevisiae deletion strains, locus YLR330W, strain CHS5, active compounds read low 1.02 | S. cerevisiae deletion strains, locus YLR342W, strain FKS1 (second series), active compounds read low 0.996 | S. cerevisiae deletion strains, locus YLR342W, strain FKS1, active compounds read low 1 | S. cerevisiae deletion strains, locus YLR357W, strain rsc2, active compounds read low 1.02 | S. cerevisiae deletion strains, locus YLR370C, strain arc18, active compounds read low 1.01 | S. cerevisiae deletion strains, locus YLR371W, strain rom2, active compounds read low 0.999 | S. cerevisiae deletion strains, locus YLR384C, strain iki3, active compounds read low 1.01 | S. cerevisiae deletion strains, locus YLR418C, strain cdc73, active compounds read low 0.98 | S. cerevisiae deletion strains, locus YML016C, strain PPZ1, active compounds read low 0.997 | S. cerevisiae deletion strains, locus YML032C, strain rad52, active compounds read low 0.994 | S. cerevisiae deletion strains, locus YML120C, strain ndi1, active compounds read low 1.01 | S. cerevisiae deletion strains, locus YML124C, strain tub3, active compounds read low 1.01 | S. cerevisiae deletion strains, locus YMR058W, strain fet3, active compounds read low 1.01 | S. cerevisiae deletion strains, locus YMR078C, strain ctf18, active compounds read low 1 | S. cerevisiae deletion strains, locus YMR125W, strain sto1, active compounds read low 0.995 | S. cerevisiae deletion strains, locus YMR129W, active compounds read low 1.03 | S. cerevisiae deletion strains, locus YMR205C, strain PFK2, active compounds read low 0.997 | S. cerevisiae deletion strains, locus YMR223W, strain ubp8, active compounds read low 1.01 | S. cerevisiae deletion strains, locus YMR231W, strain pep5, active compounds read low 1.01 | S. cerevisiae deletion strains, locus YMR307W, strain GAS1, active compounds read low 1.02 | S. cerevisiae deletion strains, locus YNL067W, strain RPL9B, active compounds read low 1.01 | S. cerevisiae deletion strains, locus YNL071W, strain lat1, active compounds read low 1.01 | S. cerevisiae deletion strains, locus YNL153C, strain GIM3, active compounds read low 1.01 | S. cerevisiae deletion strains, locus YNL183C, strain NPR1, active compounds read low 0.98 | S. cerevisiae deletion strains, locus YNL209W, strain ssb2, active compounds read low 1.01 | S. cerevisiae deletion strains, locus YNL233W, strain BNI4, active compounds read low 1.01 | S. cerevisiae deletion strains, locus YNL248C, strain rpa49, active compounds read low 1.03 | S. cerevisiae deletion strains, locus YNL250W, strain rad50, active compounds read low 1.02 | S. cerevisiae deletion strains, locus YNL271C, strain bni1, active compounds read low 1.01 | S. cerevisiae deletion strains, locus YNL298W, strain CLA4, active compounds read low 0.994 | S. cerevisiae deletion strains, locus YNL307C, strain MCK1, active compounds read low 1.01 | S. cerevisiae deletion strains, locus YNL322C, strain KRE1 (second series), active compounds read low 1.01 | S. cerevisiae deletion strains, locus YNR049C, strain mso1, active compounds read low 1.01 | S. cerevisiae deletion strains, locus YNR052C, strain pop2, active compounds read low 1.02 | S. cerevisiae deletion strains, locus YOL006C, strain TOP1, active compounds read low 1.08 | S. cerevisiae deletion strains, locus YOL012C, strain htz1 1.61 | S. cerevisiae deletion strains, locus YOL147C, strain pex11, active compounds read low 1 | S. cerevisiae deletion strains, locus YOR001W, strain rrp6, active compounds read low 1.02 | S. cerevisiae deletion strains, locus YOR061W, strain CKA2, active compounds read low 1.01 | S. cerevisiae deletion strains, locus YOR069W, strain VPS5, active compounds read low 1 | S. cerevisiae deletion strains, locus YOR070C, strain gyp1, active compounds read low 1.02 | S. cerevisiae deletion strains, locus YOR080W, strain dia2, active compounds read low 0.999 | S. cerevisiae deletion strains, locus YOR083W, strain WHI5, active compounds read low 0.979 | S. cerevisiae deletion strains, locus YOR106W, strain vam3, active compounds read low 1 | S. cerevisiae deletion strains, locus YOR136W, strain idh2, active compounds read low 0.998 | S. cerevisiae deletion strains, locus YOR144C, strain elg1, active compounds read low 0.989 | S. cerevisiae deletion strains, locus YOR184W, strain ser1, active compounds read low 0.995 | S. cerevisiae deletion strains, locus YOR231W, strain MKK1, active compounds read low 1.03 | S. cerevisiae deletion strains, locus YOR265W, strain rbl2, active compounds read low 1 | S. cerevisiae deletion strains, locus YOR270C, strain vph1, active compounds read low 1.05 | S. cerevisiae deletion strains, locus YOR290C, strain snf2, active compounds read low 0.979 | S. cerevisiae deletion strains, locus YOR316C, strain cot1, active compounds read low 1 | S. cerevisiae deletion strains, locus YPL051W, strain arl3, active compounds read low 0.999 | S. cerevisiae deletion strains, locus YPL055C, strain LGE1, active compounds read low 1.02 | S. cerevisiae deletion strains, locus YPL078C, strain atp4, active compounds read low 0.978 | S. cerevisiae deletion strains, locus YPL106C, strain sse1, active compounds read low 1.01 | S. cerevisiae deletion strains, locus YPL240C, strain hsp82, active compounds read low 0.999 | S. cerevisiae deletion strains, locus YPL241C, strain CIN2, active compounds read low 1 | S. cerevisiae deletion strains, locus YPL256C, strain CLN2, active compounds read low 1.06 | S. cerevisiae deletion strains, locus YPR119W, strain clb2, active compounds read low 0.999 | S. cerevisiae deletion strains, locus YPR141C, strain kar3, active compounds read low 1 | S. cerevisiae deletion strains, locus YPR163C, strain tif3, active compounds read low 1 | S. cerevisiae deletion strains, locus YPR167C, strain met16, active compounds read low 1.02 | S. cerevisiae deletion strains, strain wtn01, active compounds read low 1.01 | S. cerevisiae strains, strain wild type, active compounds read low 1.02
